Measurements reported in ChEMBL document CHEMBL3988442, “University of Dundee, Small-Polar-MMV Screening Library” (2021).
The whole screen tested about 48,000 compounds, of which about 13,000 (27%) showed an effect of 50% or more. This is one part of the list.

Each compound was assayed on Wolbachia pipientis (assay: Anti-Wolbachia Cell-Based Screen). Conditions: 5 µM.
Type: functional
Parameters: scale not given: in the data most compounds retested in dose-response had high values

In order of falling “Percent Effect” value:
1. Cc1cnccc1CN1CC[C@H](Oc2cccc(F)c2)[C@@](C)(O)C1  130.7%
2. CC1COCCN1Cc1nc(-c2ccsc2)no1 (centres undefined)  130%
3. Cc1ccccc1NC(=O)c1cncc(C2CCNCC2)n1.Cl  126.6%
4. Nc1ncnc2c1ncn2[C@H]1CCN(Cc2ccsc2)CC[C@@H]1O  125.5%
5. COc1cccc(-c2noc(CN3CCOCC3C)n2)c1 (centres undefined)  120.5%
6. Cc1cccc(-c2noc(CN3CCOCC3C)n2)c1 (centres undefined)  119.9%
7. O=C(Nc1ccc(Cl)cn1)c1cncc(C2CCNCC2)n1  119.3%
8. Cc1ccnc(NC(=O)c2cncc(C3CCNCC3)n2)c1  117.9%
9. Cc1nn(C)c(Cl)c1C1CCCN1C(=O)c1cccc(C#N)c1 (centres undefined)  117.2%
10. Cc1nn(C)c(Cl)c1C1CCCN1C(=O)c1ccnc(N(C)C)c1 (centres undefined)  115.9%
11. Cc1nn(C)c(C)c1C1CCCN1C(=O)c1ccnc(N(C)C)c1 (centres undefined)  114%
12. Cc1cnccc1CN1CC[C@@](C)(O)[C@H](Oc2cccc(F)c2)C1  113.3%
13. O=C(O)c1ccc(C2CCCN(Cc3ccc(-c4cc[nH]n4)o3)C2)cc1 (centres undefined)  112.5%
14. O=C(O)c1ccccc1C1CCN(Cc2ccc(-c3cc[nH]n3)o2)C1 (centres undefined)  111.1%
15. I.c1ccc(OCCNC2=NCCCN2)cc1  111%
16. CC1COCCN1Cc1nc(-c2ccc(F)cc2)no1 (centres undefined)  110.9%
17. Cc1cccc(NC(=O)c2cncc(C3CCNCC3)n2)n1  105%
18. CC1COCCN1Cc1nc(-c2ccc(Br)s2)no1 (centres undefined)  104.9%
19. O=C(O)c1ccc(CC2CCN(Cc3ccc(-c4cc[nH]n4)o3)C2)cc1 (centres undefined)  103.3%
20. Cc1nn(C)c(Cl)c1C1CCCN1C(=O)c1ccc2c(c1)COC2 (centres undefined)  103.2%
21. CC1COCCN1Cc1nc(-c2cccc(C(F)(F)F)c2)no1 (centres undefined)  102.5%
22. Cc1ncsc1CN1CC[C@H](O)[C@@H](n2cnc3c(N)ncnc32)CC1  93.47%
23. Cl.O=C(Nc1ccccn1)c1cncc(C2CCNCC2)n1  82.75%
24. Fc1ccc(OCCCNC2=NCCCN2)cc1.I  81.36%
25. Fc1ccc(N2CCCN(Cc3ccc(-c4cc[nH]n4)o3)CC2)cc1  76.67%
26. Cc1nn(C)c(Cl)c1C1CCCN1C(=O)c1ccncc1 (centres undefined)  76.23%
27. Fc1ccc(OCCCNC2=NCCN2)cc1.I  63.04%
28. CC(C)c1nn(CC(=O)N2CCCC2)c(=O)c2c1cnn2C(C)(C)C  46.37%
29. Cc1cnccc1N1CCCN(Cc2ccc(-c3cc[nH]n3)o2)CC1  39.38%
30. Cc1cc(F)ccc1CN1CCCC(O)(CN2CCCC2)C1 (centres undefined)  20.34%
31. CCCc1cc(NCc2cc(C)on2)n2nccc2n1  18.67%
32. Cc1nn(C)c(C)c1CN1CCCC(c2ccc(C(=O)O)cc2)C1 (centres undefined)  16.04%
33. O=S1(=O)C[C@@H]2[C@H](C1)N(Cc1cc(Cl)cc(Cl)c1)CCN2CCO  13.48%
34. Cc1ccnc(NC(=O)c2c(C)oc(C)c2C)c1  13.28%
35. Cc1ncsc1CCN(C)C1CCN(c2ncnc3[nH]cnc23)CC1  13.21%
36. CN(C)c1ccc(CNC2=NCCCN2)cc1.I  13.13%
37. CN(C)c1nc(-c2ccncc2)nc2c1CCN(C(=O)[C@H](N)CO)C2  12.11%
38. Fc1cnc(N2CCN(Cc3ccc(-c4cc[nH]n4)o3)CC2)nc1  10.27%
39. Cn1cnnc1-c1cncc(NCc2ccccc2Br)c1  9.077%
40. O=C1OCCCN1Cc1nc(-c2ccncc2)no1  8.814%
41. CCC(CC)NCC(c1ccccn1)N1CCOCC1 (centres undefined)  8.316%
42. Cn1ncc2c(NCCOc3ccc(F)cc3)nc(C3CCCC3)nc21  8.04%
43. CC1COCCN1Cc1nc(-c2cccc(Br)c2)no1 (centres undefined)  7.569%
44. CCc1cnc(N)nc1N1CCCC2(CCOCC2)C1  7.215%
45. CC1COCCN1Cc1nc(-c2cccs2)no1 (centres undefined)  6.189%
46. CC(C)c1nc(CN(C)C(=O)C2CC(=O)N(Cc3ccncc3)C2)cs1 (centres undefined)  6.051%
47. c1csc(-c2noc(CC3CCCO3)n2)c1 (centres undefined)  5.637%
48. CC(C)c1nc2c(n1C)CCN(Cc1nc(-c3ccsc3)no1)C2  5.269%
49. Br.Cc1ccc(OCCCSC2=NCCN2)cc1  5.255%
50. CC(C)CN1C(=O)c2ccc(C(=O)NCCc3c[nH]cn3)cc2C1=O  4.031%
51. CC(C)NS(=O)(=O)c1cc(C(=O)O)cc(-c2ccccc2C#N)c1  4.012%
52. COc1c(C2CCCN2C(=O)c2ccnc(N(C)C)c2)c(C)nn1C (centres undefined)  3.661%
53. CS(=O)(=O)Cc1ccccc1NCc1cc(Cl)ccc1Cl  3.453%
54. Fc1ccc(OCCCN2CC(n3cccn3)C2)cc1  3.105%
55. Cc1cnn(CC(C)NCc2csc(-c3ccsc3)n2)c1 (centres undefined)  2.803%
56. Cc1cnc(C)c(N2CCN(Cc3ccc(-c4cc[nH]n4)o3)CC2)n1  2.715%
57. CCNC(=O)[C@@H]1C[C@H](N)CN1Cc1ccc(-c2cc[nH]n2)o1  2.507%
58. CC(C)(CNc1ccc(S(=O)(=O)C(F)F)cc1)N1CCOCC1  2.444%
59. Br.Cc1ccc(OCCSC2=NCCN2)cc1  1.775%
60. Cc1cc(N2CCN(Cc3ccc(-c4cc[nH]n4)o3)CC2)cc(C)n1  1.091%
61. Cc1cccnc1CN1CCN(Cc2ccc(-c3cc[nH]n3)o2)CC1  0.5837%
62. CCOCc1ccc(CNC2=NCCCN2)cc1.I  0.3337%
63. c1cc(CN2CCC(n3cc(CN4CCCC4)nn3)CC2)cs1  0.307%
64. Cc1ccnc(NC(=O)c2ccc(Cl)o2)c1  -0.2777%
65. Cc1nn(C)c(Cl)c1C1CCCN1C(=O)c1ccc2nncn2c1 (centres undefined)  -0.8221%
66. COc1cccc(CN(C)C(C)c2ccco2)c1OCCn1ccnc1 (centres undefined)  -0.9941%
67. O=C(Nc1ccc(Cl)cn1)C1CCCN(CCc2ccncc2)C1 (centres undefined)  -1.04%
68. CC(C)[C@@H]1CN(CC(=O)NCc2ccco2)C[C@H]1NS(=O)(=O)N(C)C  -2.04%
69. CCn1nc2c(cc1=O)CN(Cc1nc(-c3ccsc3)no1)CC2  -2.212%
70. CCSc1nc(N)c(NC(=O)c2ccc(C)cc2)c(=O)[nH]1  -2.31%
71. Cc1cnccc1CN1CC[C@@](C)(O)[C@H](Oc2ccccc2)C1  -3.171%
72. O=C(NCc1cccnc1)C1CN(c2cnc3ccccc3n2)CCN1 (centres undefined)  -3.228%
73. Cc1ncsc1CN1CCN(C)C2(CCC(=O)N(CCO)CC2)C1 (centres undefined)  -3.684%
74. Cc1cccc(-c2noc(CN3CCc4nn(C)c(=O)cc4C3)n2)c1  -3.74%
75. COc1ccc(-c2noc(CN3CCOCC3C)n2)cc1OC (centres undefined)  -3.831%
76. O=C(Nc1ccccc1OC1CCOC1)c1cc[nH]n1 (centres undefined)  -3.911%
77. O=C(Nc1ccccn1)c1nc(N2CCCC2)ncc1Cl  -4.003%
78. Cc1cccc(NC2CCN(C(=O)Nc3cccc4[nH]ccc34)CC2)n1  -4.499%
79. CN(C)S(=O)(=O)N1CC[C@]2(O)CCN(c3cc(C#N)ccn3)C[C@@H]2C1  -4.757%
80. O=c1n(Cc2ccccn2)nc(C2CCNCC2)n1Cc1ccccc1  -4.835%
81. CC(C)(C)C(O)CN1CCN(C(=O)c2cccc3[nH]ncc23)CC1 (centres undefined)  -4.967%
82. CCS(=O)(=O)c1ccc(N2CCC(NC(C)=O)CC2)cc1  -5.151%
83. COCc1ccc(CNC(=O)C2=NN(c3ccccc3)C(=O)CN2)cc1  -5.383%
84. COc1cccc(-c2ncc(CN3CCOCC(O)C3)s2)c1 (centres undefined)  -5.443%
85. Cc1occc1C(=O)N1CCc2ncnc(C3CCOC3)c2CC1 (centres undefined)  -5.799%
86. Cc1nn(C)c(C)c1C1CCCN1C(=O)c1cnc2n[nH]c(C)c2c1 (centres undefined)  -6.27%
87. CC(Oc1cccc(Cl)c1)C(=O)Nc1cnn(CCN(C)C)c1 (centres undefined)  -6.613%
88. O=C(NCCn1ccnc1)c1cc(Br)c[nH]1  -7.332%
89. CCN1CC2(CCC1=O)CCN(Cc1cccc(C#N)c1)CC2  -7.959%
90. Cc1ccccc1CN1CC[C@@]2(O)CCN(C(=O)C3CCC3)C[C@H]2C1  -8.444%
91. CN(CCN1CCCCCC1)C(=O)c1cc(CN2CCC(O)CC2)on1  -8.784%
92. O=C(CCC1CCCCC1)NS(=O)(=O)CC1CC1  -8.916%
93. CCC(=O)N(CC)C(c1cccnc1)c1ccc2c(c1)CCO2 (centres undefined)  -9.514%
94. Cc1cccc(NC(=O)c2ccc(-n3cncn3)nn2)n1  -9.734%
95. Nc1ncc(C(=O)N2CCC3(CCCO3)CC2)c(-c2ccccc2)n1  -10.16%
96. CCn1nc(C(=O)N2CCCC2c2noc(C3CC3)n2)ccc1=O (centres undefined)  -10.37%
97. CCCc1cc(C(=O)N2CCC3(CC2)CN(CCN(C)C)C(=O)O3)no1  -10.71%
98. O=S(=O)(Cc1nc(C2CC2)no1)c1cc(F)ccc1F  -10.78%
99. Cc1cnn(CCNCc2ccccc2C#N)c1  -11.13%
100. Cc1ccc(CN2C[C@H](O)C[C@H]2c2nc(-c3ccc(F)cc3)no2)cc1  -12.23%
101. Cc1cccc(-c2noc(CN3CCn4c(nnc4C4CC4)C3)n2)c1  -14.41%
102. Cc1cccc(-c2noc(CN3CCC(c4ccn[nH]4)CC3)n2)c1  -15.7%
103. CCOCCN1CCN(CCc2nc3ccccc3c(=O)[nH]2)CC1  -16.1%
104. Cc1nc(Cn2nc(C3CCNCC3)n(Cc3ccccc3)c2=O)no1  -19.55%
105. Cc1cnn(CCNC(C)c2nnc(-c3cccc(Cl)c3)o2)c1 (centres undefined)  -21.78%
106. Cc1n[nH]cc1CNC(=O)Nc1cccc(OCC(F)(F)F)c1  -23.93%
107. O=C(NCCc1cccs1)[C@]12COC[C@H]1CN(c1ncccn1)C2.O=C(O)C(F)(F)F  -26.22%
108. O=C(Nc1cc(C2CCOCC2)[nH]n1)c1ccc(Cl)cn1  -26.34%
109. COc1cccc(-c2noc3c2CN(c2nc(C)ncc2C)CC3)c1  -35.21%
